The entries come from a sample that favours hits as a whole.
IMPase Li cell – membrane-permeable IMPase blocker, potentiated with lithium | Potency, µM (titrated, usually from 59.4 µM), for the others: at the highest dose activity, negative = IMPase inhibition, actives largely listed as inhibitors | 210,000 compounds, 0.35% hits | CHO-M1 cells, IP1 TR-FRET (IP-One), carbachol + lithium;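 also: IP1 builds up when IMPase is blocked and the TR-FRET signal falls; plate controls were basal vehicle for no effect and high inhibitor control for full effect; nearly all actives have a fitted effect of over 50% in size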
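Steps: plate 2000 CHO-M1 cells per well and culture 16–30 h; add compound and lithium; incubate 30 min, 37C; add d2-IP1 tracer and Eu cryptate anti-IP1 antibody in lysis buffer; read after 10 min at room temperature.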
NPSR antagonist – antagonists of human neuropeptide S receptor cAMP signaling. 220,000 compounds, 1% hits. Potency, µM (highest dose often 38.3 µM), for the others: at the highest dose activity change, negative = inhibition, actives largely listed as inhibitors. CHO-NPSR cells, cAMP TR-FRET, antagonist mode. AID 1461; also: nearly all actives have a fitted effect of over 50% in size
Target sequence (Q6W5P4 whole entry, looked up): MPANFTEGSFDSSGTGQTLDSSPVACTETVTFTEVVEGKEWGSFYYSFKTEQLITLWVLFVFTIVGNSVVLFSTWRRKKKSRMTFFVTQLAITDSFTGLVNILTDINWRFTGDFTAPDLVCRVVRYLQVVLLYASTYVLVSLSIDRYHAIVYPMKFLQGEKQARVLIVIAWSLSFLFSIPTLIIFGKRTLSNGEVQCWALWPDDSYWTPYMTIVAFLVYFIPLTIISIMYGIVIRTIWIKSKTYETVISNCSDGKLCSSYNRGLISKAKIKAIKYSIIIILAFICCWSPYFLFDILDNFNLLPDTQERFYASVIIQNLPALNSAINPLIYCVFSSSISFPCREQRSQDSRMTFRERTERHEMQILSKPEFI
RGS12 GoLoco inh – inhibitors of human Gai1-RGS12 GoLoco interaction (red fluorophore); Gai1:RGS12 GoLoco peptide FP, rhodamine, 10 min; Potency, µM (titrated, usually from 61.6 µM), without a hit: at the top dose activity, negative = inhibition, most hits filed as inhibitors; 230,000 compounds, 0.44% hits; active = well fitted inhibition curve with a large enough effect, not every such curve was filed as active; inactive = no such curve, though single readings can be large or run the other way; also: nearly all actives have a fitted effect of over 30% in size
Tb PFK block – blocks T. brucei phosphofructokinase. O15648. T. brucei PFK, ADP-Glo luminescence. Potency, µM (highest dose often 57.5 µM), inactives show at the top dose activity, negative = inhibition, actives largely listed as inhibitors. 330,000 compounds, 0.17% hits;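 also: 0% = uninhibited 1x PFK enzyme wells and -100% = no-enzyme wells; nearly all actives have a fitted effect of over 60% in size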
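PFK 1.25 nM, F6P 0.5 mM, ATP 0.1 mM, 0.1 M TEA pH 8.0, 5 mM MgCl2, 0.01% Tween20, 0.1% BSA; 45 min RT. ADP-Glo readout. qHTS titration up to 57 uM; curves fitted, compounds curve-classed.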
MBNL1-CUG inh – MBNL1-poly(CUG) RNA binding inhibition; Q9NR56; AID 2675; Potency, µM (highest dose often 57.5 µM), without a hit: top-dose activity change, negative = inhibition, most hits filed as inhibitors; TR-FRET MBNL1-His/biotin-(CUG)12 binding, 665/545 ratio; 280,000 compounds, 0.036% hits; active = well fitted inhibition curve with a large enough effect in the signal ratio, with a control signal flat, not every such curve was filed as active; inconclusive = small, poorly fitted or top-dose-only effect, or effect the other way, or a change in a side signal; inactive = no such curve, though single readings can be large or run the other way; the % refers to the signal ratio
Target sequence (Q9NR56 whole entry, looked up): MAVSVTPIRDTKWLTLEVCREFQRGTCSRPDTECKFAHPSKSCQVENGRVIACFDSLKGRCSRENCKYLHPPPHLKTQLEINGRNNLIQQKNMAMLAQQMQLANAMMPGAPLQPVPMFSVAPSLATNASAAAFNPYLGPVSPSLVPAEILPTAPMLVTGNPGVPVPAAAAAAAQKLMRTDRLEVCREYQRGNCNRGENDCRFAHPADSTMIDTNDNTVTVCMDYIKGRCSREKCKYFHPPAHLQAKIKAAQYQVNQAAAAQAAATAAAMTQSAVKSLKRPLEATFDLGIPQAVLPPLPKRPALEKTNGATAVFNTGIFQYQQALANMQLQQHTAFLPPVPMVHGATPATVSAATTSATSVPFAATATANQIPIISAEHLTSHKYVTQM
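MBNL1-His + Biotin-(CUG)12, cpd titration 92 nM–58 uM; Tb anti-His Ab 0.055 ng/ul, SA-XL665 5 nM (final); 60 min RT; ratiometric 665/545 nm, Ex 340 nm; normalized to buffer and full-complex controls.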
An asterisk follows results filed as active; ? = inconclusive; . = no result shown; [ ] = remark or other dose. Unless noted, calls follow the shape of the dose curve; as a rule, active = well fitted curve in the direction sought with a large enough effect; inconclusive = small, poorly fitted or top-dose-only effect, or another doubt; inactive = no such curve, though single readings can be large; an effect the other way counts as inactive or inconclusive. Unless noted, % is scaled to controls: 0 for no effect and ±100 for the full control effect; potency is read from the fitted curve at half-maximal effect.

SMILES | IMPase Li cell | NPSR antagonist | RGS12 GoLoco inh | Tb PFK block | MBNL1-CUG inh
COc1cccc(NC(=O)CSc2nc3c(oc4ccccc43)c(=O)[nH]2)c1 | -7% | -16% | 3% | -2% | .
COc1ccc(CCN(C)C(=O)c2c(C)noc2C)cc1OC | . | . | . | -4% | .
Cc1cc2nc(SCC(=O)Nc3nonc3C)c3c(c2cc1C)CCCC3 | 6.3µM* | 7.9µM* | 8% | 1% | 1%
C[C@@H]1CN=C2N(CCNC(=O)CCC3CCCCC3)[C@H](Cc3ccc(O)cc3)CN21 | -1% | -31% | -7% | -11% | -2%
CN(C)CCNc1ccccn1 | 1% | . | 7%[14.2 µM] | . | .
Cc1cc(Br)c(S(=O)(=O)NCc2cccnc2)cc1C | . | . | . | 1% | -2%
O=C(N/N=C/c1ccc([N+](=O)[O-])o1)c1ccncc1 | . | 28% | 9% | 4% | .
CCOc1ccc(Nc2nc3ccccc3n3nnnc23)cc1 | 14%[38.3 µM] | -15%[46.1 µM] | -2% | 0% | 4%
CC(=O)c1sc(NC(=O)COc2ccccc2)nc1C | 10µM* | -6% | 30% | -1% | 31%
N=C1[C@@H](O)[C@]2(I)c3ccccc3N3C(=N)[C@H](O)[C@@H]4c5ccccc5N1[C@@H]4[C@@H]32 | -9% | . | 2.2µM* | . | .
C[n+]1cc(-c2ccccc2)n2c1CCCCC2 | -14%[38.3 µM] | -5%[46.1 µM] | 4.5µM* | 2% | 4%
COc1ccc(C(=O)Nc2ccc(S(=O)(=O)N3CCCCC3)cc2)cc1OC | 32%[38.3 µM] | -14%[46.1 µM] | 7% | 11% | -3%
Cc1[nH]n(-c2ccccc2)c(=S)c1C=Nc1ccc([N+](=O)[O-])cc1 | -6% | -5% | 13µM* | ? | ?
Cc1cc(=O)oc2cc(NC(=O)c3cc4ccccc4o3)ccc12 | 2µM* | ? | 4% | -5% | 7%
c1ccc(-c2c(-c3ccccc3)n(Cc3ccco3)c3ncnc(NCCCn4ccnc4)c23)cc1 | 49%[38.3 µM] | 25µM* | 9% | -3% | -9%
O=C(c1ccc(Cl)c(Cl)c1)c1cc(-c2ccccn2)c(N2CCOCC2)s1 | 10µM* | ? | 6% | 0% | 56%
CC(C)(C)c1nnc2sc(SCC(=O)N3CCCCC3)nn2c1=O | . | . | . | -1% | .
CCN(C(=O)COC(=O)c1[nH]c(C)c(C(C)=O)c1C)c1c(N)n(Cc2ccccc2)c(=O)[nH]c1=O | . | . | . | -5% | .
COC(=O)[C@H]1C2CC3c4[nH]c5ccccc5c4CCN3CC2CC[C@@H]1O (stereo partly drawn) | -1% | . | 2% | . | .
Cc1sc(NC(=O)c2ccco2)c(C(c2cccnc2)N2CCC(C)CC2)c1C (stereo not drawn) | 35%[38.3 µM] | 13µM* | -3% | 1% | 3%
Cc1nc(NC(=S)Nc2ccccc2)sc1C | -3% | 1.3µM* | 6% | -2% | 22%
COc1cccc(CNC(=O)C2CCC(CNc3nc(=S)[nH]c4ccccc34)CC2)c1 (stereo not drawn) | 10µM* | -11% | 3% | 0% | .
CCNc1oc(-c2cccc3ccccc23)nc1C#N | ? | -6%[46.1 µM] | 1% | . | -13%
Brc1cc(Br)c2ncnc(N3CCCCC3)c2c1 | 13µM* | 7.9µM* | 5% | 1% | ?
CCOc1cc(N2CCOCC2)c(OCC)cc1NC(=O)CC12CC3CC(CC(C3)C1)C2 | 47%[38.3 µM] | 10µM* | -18% | 2% | -1%
SMILES | IMPase Li cell | NPSR antagonist | RGS12 GoLoco inh | Tb PFK block | MBNL1-CUG inh
CCOc1cc(CNc2ccc(N3CCCCC3)cc2)cc(Br)c1OCC(=O)NC(C)(C)C | 11% | -50% | -2% | 0% | 2%
O=C(NN1C(=O)/C(=C/c2ccc(O)c([N+](=O)[O-])c2)SC1=S)c1ccccc1Cl | 1% | 6.3µM* | 164% | 0% | ?
CC(=O)OCC[n+]1c(C)n(-c2ccccc2)c2ccc(Cl)cc21 | 9% | 13% | 8.9µM* | 1% | -2%
CN(Cc1ccccc1)C(=O)COC(=O)c1cc2ccccc2oc1=O | . | . | . | 0% | .
C[n+]1cccc(CNC(=O)/C=N/O)c1 | ? | -9%[46.1 µM] | 14µM* | 6% | 5%
COc1ccc(CN(CC(=O)NCCc2ccccc2)C(=O)CCC(=O)Nc2cc(C)ccn2)cc1 | . | . | . | 1% | 1%
O=C(/C(=C\c1ccccc1)c1nc2ccccc2[nH]1)c1ccc(Cl)cc1 | 12% | 10µM* | -13% | -4% | -3%
COc1ccc(NC(=O)Cc2ccccc2)cn1 | -10% | 2% | 15% | 2% | 0%
OC(CCc1ccncc1)COc1ccccc1 (stereo not drawn) | . | . | . | -4% | .
Cc1n[nH]c(=S)c2nn(-c3ccccc3)c(C)c12 | 14µM* | ? | 13% | -1% | 70%
COC(=O)CCC(C)C1CCC2C3C(C[C@H](O)C12C)C1(C)CC[C@@H](O)CC1C[C@H]3O (stereo partly drawn) | 8% | . | 1% | . | .
COc1cc2c(cc1/C=C/C(=O)O)OC(C)C2 (stereo not drawn) | -9% | -44% | 0% | -1% | 7%
CCCCc1nc2c(c3c1C[C@H](C)OC3)CN(C(=O)c1cc(I)ccc1F)CC2 | 14% | . | 6%[14.2 µM] | . | .
C=CCNC(=O)/C(C#N)=C/c1c(C)nn(-c2ccccc2)c1Cl | 4% | 7% | 8% | 0% | -25%
Cc1ccc2nc(SCC(=O)NCC3CCCO3)c(C#N)cc2c1 (stereo not drawn) | ? | ? | 13% | -7% | 9%
Cc1ccc(CN=Cc2[nH]c3ccc(Br)c(Cl)c3c2O)cc1 | 8.9µM* | 3%[46.1 µM] | 158% | -11% | 4%
Cc1cc(=S)nc(-c2ccccn2)[nH]1 | . | 10% | -4% | -16% | -1%
CCOC(=O)/C(=C\c1cccnc1)C(=O)c1cc(C(C)=O)c(Nc2ccccc2)s1 | 43%[38.3 µM] | 3.2µM* | 6% | -1% | ?
CCn1c(CSc2nnc(-c3cccnc3)n2-c2ccccc2C)nc2cc(C(=O)O)ccc21 | 32%[38.3 µM] | -23%[46.1 µM] | 3.2µM* | -9% | 24%
Cc1nnc(NC(=O)CCC(=O)NCc2cccs2)s1 | -7%[38.3 µM] | -2%[46.1 µM] | -8% | 4% | -11%
S=c1nc(SCc2ccccc2)[nH]c2ccccc12 | 14µM* | 10µM* | 11% | -2% | 173%
O=C(NC1CCCCC1)C(c1ccc2ncccc2c1)N(Cc1ccc(F)cc1)C(=O)c1ccc2c(c1)OCCO2 (stereo not drawn) | 7%[38.3 µM] | 13µM* | -3% | 0% | -14%
O=C(O)/C=C\c1c2ccc(=O)c(O)c-2oc2c(O)c(O)ccc12 | 7% | . | 0.89µM* | . | .
COc1cc(O)c(C)c(O)c1 | 2% | . | 5% | . | .
COc1ccccc1NC(=O)c1nnn(CC(=O)Nc2cccc(SC)c2)c1N | 6.3µM* | ? | 13% | 2% | 12%
COc1ccc2cc(-c3cc(C(=O)O)c4ccccc4n3)ccc2c1 | 10µM* | ? | 66% | 3% | ?
CC1(OC(=O)C2CCCC2)C(=O)C=C2C=C(c3ccsc3)N(c3cccc(C#N)c3)C=C2C1=O (stereo not drawn) | 1% | . | 2%[14.2 µM] | . | .
COc1ccc(C2C(C(=O)c3cccs3)=C(O)C(=O)N2c2nncs2)cc1 (stereo not drawn) | ? | 13%[46.1 µM] | 1.8µM* | 0% | ?

Assay outcomes (PubChem)
